# Assay outcomes: PubChem BioAssay, National Center for Advancing Translational Sciences (NCATS)
# DT40 TDP1 no CPT: qHTS for Inhibitors of human tyrosyl-DNA phosphodiesterase 1 (TDP1): qHTS in cells in absence of CPT | DT40 Tdp1-/- hTDP1 cells, no CPT, ATP luminescence, 48 h | Potency, µM (top dose mostly 46.2 µM), without a hit: at the highest dose activity change, negative = growth inhibition, hits mostly inhibitors | hit rate 15% among 420,000 | AID 686978, 2013; further: potency means the concentration at half of the fitted maximal effect; nearly all actives have a fitted effect of over 55% in size
#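 Camptothecin absent (DMSO only). Human TDP1-complemented DT40 knockout cells, 400 cells/well, 37 °C for minimum 48 hr; ATP measured via CellTiter-Glo, 30 min dark incubation, luminescence.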
# CtBP-E1A inh: blocks the CtBP interaction with E1A | hit rate 0.49% among 340,000 | AlphaScreen GST-E1A/His-CtBP binding, 1536-well; active compounds read low | activity change, % (no concentration beside the values); in the data active means activity change below about -65%; inconclusive means mostly about -30% to -63%
#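 GST-E1A and His-tagged CtBP (125 nM each as 5X stock) were preincubated with pin-transferred compound for 2 h at 37 °C in the dark, then glutathione donor and nickel acceptor beads were added for 1 h before AlphaScreen reading.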
# DT40 TDP1 CPT: DT40-hTDP1 cell growth loss with CPT. chicken DT40 Tdp1-/-;hTDP1 cells + 20 nM CPT, ATP luminescence, 48 h. Potency, µM (doses to about 46.2 µM), without a hit: at the top dose activity change, negative = growth inhibition, most hits filed as inhibitors. hit rate 12% among 420,000. AID 686979; further: potency means the concentration at half of the fitted maximal effect; nearly all actives have a fitted effect of over 55% in size
#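 Cell growth measured by CellTiter-Glo luminescence after a minimum 48 h, 37 C compound exposure with 20 nM CPT in Tdp1-knockout DT40 cells stably expressing hTDP1, seeded 400/well; qHTS titration format.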
# IL1B secr inh: blocks inflammasome-driven IL-1 beta release. THP-1 LPS/ATP IL-1B secretion, AlphaLISA, 16 h; active compounds read low. activity change, % at 57.5 µM. hit rate 4.7% among 360,000. AID 743279; in the data active means activity change below about -50%; inconclusive means mostly about -30% to -49%
#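 THP-1 cells pretreated 1 hr with compounds (up to 57.5 uM final), then stimulated with LPS (250 ng/mL final) plus ATP (1.25 mM final); secreted IL-1B measured by AlphaLISA after 16 hr, decreased signal indicating inhibition.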
# TDP1 block: blocks human tyrosyl-DNA phosphodiesterase 1; recombinant TDP1, AlphaScreen DNA substrate cleavage; Q9NUW8; Potency, µM (top dose mostly 130 µM), for inactives: top-dose activity change, negative = inhibition, hits mostly inhibitors; hit rate 0.28% among 350,000; further: potency means the concentration at half of the fitted maximal effect; nearly all actives have a fitted effect of over 40% in size
#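 Enzyme-compound mixtures sat 15 min at room temperature, followed by a 5 min reaction with 15 nM final substrate and 10 min with AlphaScreen beads. Recombinant human Tdp1 was used at 1 nM final.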
# Six1-Eya2 inh: inhibitors of human Six1/Eya2 interaction; Q15475+O00167; AID 651725; AlphaScreen GST-Six1/His-Eya2 binding, biochemical; active compounds read low; activity change, % (no concentration beside the values); hit rate 0.56% among 360,000; in the data active means activity change below about -65%; inconclusive means mostly about -30% to -63%
# Target sequence (O00167 whole entry, looked up): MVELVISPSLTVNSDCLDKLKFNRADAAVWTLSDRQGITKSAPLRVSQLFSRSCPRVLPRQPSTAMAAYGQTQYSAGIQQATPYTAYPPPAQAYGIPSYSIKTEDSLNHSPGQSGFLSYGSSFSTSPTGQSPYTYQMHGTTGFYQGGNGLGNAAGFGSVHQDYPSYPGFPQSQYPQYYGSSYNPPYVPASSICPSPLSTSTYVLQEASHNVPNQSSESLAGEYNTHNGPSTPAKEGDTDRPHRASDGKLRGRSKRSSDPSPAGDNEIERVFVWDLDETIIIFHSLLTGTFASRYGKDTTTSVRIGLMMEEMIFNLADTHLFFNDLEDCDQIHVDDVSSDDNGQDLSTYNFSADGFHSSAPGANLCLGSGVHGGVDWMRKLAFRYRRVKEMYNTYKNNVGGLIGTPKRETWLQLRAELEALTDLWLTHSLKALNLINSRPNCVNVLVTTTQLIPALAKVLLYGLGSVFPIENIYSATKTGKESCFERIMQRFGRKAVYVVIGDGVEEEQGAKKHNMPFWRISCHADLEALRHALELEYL
# Target sequence (Q15475 whole entry, looked up): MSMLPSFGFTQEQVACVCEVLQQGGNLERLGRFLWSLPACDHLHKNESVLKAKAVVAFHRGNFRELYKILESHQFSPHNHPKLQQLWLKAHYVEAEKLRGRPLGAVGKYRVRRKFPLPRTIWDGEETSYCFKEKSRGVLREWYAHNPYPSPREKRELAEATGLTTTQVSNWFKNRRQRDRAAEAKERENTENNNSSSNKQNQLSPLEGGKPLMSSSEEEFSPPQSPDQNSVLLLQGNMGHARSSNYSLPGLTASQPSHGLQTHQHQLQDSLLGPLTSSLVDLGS
#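 Homogeneous AlphaScreen proximity assay pairing GST-Six1 with His-tagged Eya2 (added as 5X mix: 250 nM and 500 nM) in 50 mM Tris pH 8.0, 300 mM NaCl, 1 mM TCEP. Glutathione donor and nickel acceptor beads; 1 h, 37 °C, dark.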
# An asterisk follows results filed as active; ? = inconclusive; · = not tested or not shown; [ ] = dose if it differs, or a comment. Shown are actives, neighbours in structure and some others; about 18% of the full set was active somewhere. Unless noted, the call rests on the fitted dose curve; in most records, active means well fitted curve in the direction sought with a large enough effect; inconclusive means small, poorly fitted or top-dose-only effect, or another doubt; inactive means no such curve, though single readings can be large; an effect the other way counts as inactive or inconclusive. On the % scale 0 is the no-effect control and ±100 the full control effect.
SMILES,DT40 TDP1 no CPT,CtBP-E1A inh,DT40 TDP1 CPT,IL1B secr inh,TDP1 block,Six1-Eya2 inh
O=C(Nc1ccccc1C(=O)N1CCN(Cc2ccccc2)CC1)c1ccccn1,?,3,-13%,-21,6%,-26
CC(NCC(O)c1ccc([N+](=O)[O-])cc1)C12CC3CC(CC(C3)C1)C2 (configuration not stated),?,-10,?,-85*,1%,-12
Clc1ccccc1-c1ccc2ncnc(NCc3ccc4c(c3)OCO4)c2c1,·,·,·,·,5%,·
O=C1c2cccc(NCCNCCO)c2C(=O)c2cccc(NCCNCCO)c21,0.73µM*,-7,0.37µM*,-117*,·,-71*
O=C(c1ccc(N2CCCC2=O)cc1)N1CCCCCC1,2%,-1,-18%,-9,5%,2
COCCNC(=O)c1nc2ccccc2s1,-18%,8,22%,51,3%,1
COc1cccc(C(C)(O)c2nc(-c3ccc(N(C)C)cc3)cs2)c1 (configuration not stated),21µM*,?,18µM*,-19,·,?
COc1ccc(S(=O)(=O)N2CCC(C(=O)NCCC(=O)NCc3ccccn3)CC2)cc1,-20%,1,12%,7,·,8
CCN1C(N(C)CCc2c[nH]c3ccccc23)=N[C@@H](c2cccc(C(F)(F)F)c2)C(C(=O)OC)=C1C,23µM*,-10,9.2µM*,?,6%,-8
CC1(C)CC(=O)C2=C(C1)OC(N)=C(C#N)C21C(=O)N2CCCc3cccc1c32 (configuration not stated),-10%,-3,-11%,-7,3%,1
COc1ccc(-c2csc(NC(=O)CN3C(=O)NC4(CCCC4)C3=O)n2)cc1OC,-20%,-12,-27%,-62*,-16%,-4
Cc1nn(-c2ccccc2)c(-n2cccc2)c1C(=O)NCCCN1CCN(c2ccccc2F)CC1,18µM*,·,16µM*,·,8%,·
CC1=C(C(=O)OCc2ccc(C)cc2)C(c2ccccc2C(F)(F)F)CC(=O)N1 (configuration not stated),21µM*,·,23µM*,·,2%,·
CCN(CC)c1ccc(/C=N/Nc2nc3ccccc3[nH]2)c(O)c1,4.6µM*,?,4.6µM*,-59*,11%,0
COc1ccc2[nH]c(C(=O)O)c(CCN3C(=O)c4cccc([N+](=O)[O-])c4C3=O)c2c1,-5%,-4,7%,-18,45µM*,2
CN(CC(=O)Nc1cccc(F)c1)C(=O)c1cc([N+](=O)[O-])ccc1N1CCCCC1,29µM*,-1,?,15,0%,-10
C=CCn1c(-c2cccnc2Cl)nc2cc(Cl)c(Cl)cc21,?,4,18µM*,-2,1%,-2
O=C(Nc1nc(OCC(F)(F)F)cnc1/C=C\c1ccccc1)c1ccsc1,?,-15,23µM*,-5,·,8
Cc1ccc(-c2nc3cccc(C)n3c2Nc2ccc3c(c2)OCO3)o1,?,·,23µM*,·,12%,·
COc1ccc(S(=O)(=O)Nc2ccc3c(c2)N(C(C)=O)CCC3)cc1F,18µM*,·,15µM*,·,6%,·
COc1ccc(CNc2ccc3cc(S(=O)(=O)N4CCCCC4)ccc3n2)cc1,18µM*,·,?,·,0%,·
O=C(NCc1ccco1)C1CCN(C(=O)c2cc3sccc3n2Cc2ccc(Cl)cc2)CC1,?,-8,18µM*,-87*,7%,-16
COCCN(CC(=O)Nc1cccc(C)c1C)C(=O)/C=C/c1ccc2c(c1)OCCO2,0%,5,-18%,-10,·,1
CC(NC(=O)c1ccc(-c2ccccc2)cc1)C(c1ccccc1)N1CCOCC1 (configuration not stated),13µM*,2,?,0,2%,-5
COc1ccc(S(=O)(=O)NCc2ccncc2)cc1NC(=O)c1ccccc1,16µM*,-2,21µM*,15,-1%,0
SMILES,DT40 TDP1 no CPT,CtBP-E1A inh,DT40 TDP1 CPT,IL1B secr inh,TDP1 block,Six1-Eya2 inh
COc1ccc(C2=NN(C(=O)CSc3ncccn3)C(c3ccc(C)cc3)C2)cc1 (configuration not stated),18µM*,-9,?,-1,5%,-12
Cc1ccc(-c2noc(-c3cccnc3NCc3ccc(Cl)cc3)n2)cc1,-23%,·,-9%,·,6%,·
CC(C)(C)OC(=O)N1CCC(c2c(C(=O)N3CCN(c4ccccc4)CC3)cnn2-c2ccccc2)CC1,16µM*,·,?,·,-1%,·
O=C(c1ccco1)c1cn(CC(=O)N2CCCc3ccccc32)c2ccccc12,?,-9,?,-13,8%,-7
COc1ccnc(Oc2ccccc2)c1C(=O)N/C=N/OCc1ccccc1,?,-1,-8%,-3,·,-4
Cc1ccccc1CC(=O)Nc1ccc2c(c1)c(=O)n(C)n2-c1ccccc1F,-23%,0,?,-13,·,-3
CCOc1ccccc1C1C2CCCCC2(O)CCN1C(=O)c1cccs1 (configuration not stated),-23%,2,5%,19,-3%,4
CCc1c(C)nc(SCC(=O)Nc2ccc(Br)cc2)[nH]c1=O,-22%,0,-17%,19,0%,7
NC(=O)C1(NC(=O)[C@@H]2CC3(CC(c4cccc(NC(=O)[C@@H]5CCC(=O)N5)c4)=NO3)CN2C(=O)c2cnccn2)CC1 (some centres not stated),11%,4,-20%,16,-6%,8
COC(=O)c1ccc2c(c1)NC(=O)C(N1CCOCC1)S2 (configuration not stated),-17%,1,-15%,-13,5%,2
COc1cccc(C(C(=O)NC(C)(C)C)N(Cc2ccco2)C(=O)CCC(=O)Nc2cc(C)on2)c1OC (configuration not stated),29µM*,-2,3%,-12,5%,5
O=C1c2cccc3c([N+](=O)[O-])ccc(c23)C(=O)N1Cc1cccnc1,4.6µM*,0,3.7µM*,-101*,9%,-17
Cc1ccccc1NC(=O)C1CC(Cl)=CCC1C(=O)O (configuration not stated),13µM*,1,?,3,-13%,7
Cc1ccccc1OCc1csc(N)n1,20%,7,-1%,?,4%,1
Cc1ccc(C(=O)N2CCN(Cc3ccc4c(c3)OCO4)CC2)c(Cl)c1,16µM*,0,8.2µM*,-59*,·,4
CCc1nnc(NC(=O)C2=NN(C3CCS(=O)(=O)C3)C(=O)CC2)s1 (configuration not stated),-4%,-3,11%,13,0%,13
O=C(Nc1cccc(Oc2ccccc2)c1)C1Cc2c(-c3cccc(F)c3)ccnc2O1 (configuration not stated),?,-1,?,?,·,-7
